Experimental findings from the supplement of paper PMC3842684 are described below.

Assay [1] deals with P. falciparum NF54-pfs16-GFP early (I-III) stage gametocytes. In words: relative % inhibition of viable gametocyte number; higher = more gametocytocidal. The settings on record: stage: early (I-III) gametocyte, incubation 72 h. Put shortly: (§1)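 Magnet-isolated NF54 pfs16-GFP gametocytes at early (I/IIa, day 2) or late (day 8) stage were exposed to compound at 5 or 0.5 µM for 72 h at 37°C, 5% CO2, 5% O2, at 10% parasitaemia and 0.1% haematocrit. Elongated GFP objects with MitoTracker Red signal above cut-off were counted as viable by confocal imaging. Relative inhibition was normalised to in-plate vehicle and positive-control wells.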

In assay [2] the test system is P. falciparum NF54-pfs16-GFP late (IV-V) stage gametocytes. The description is as above. The note with it: stage: late (IV-V) gametocyte, incubation 72 h. A digest of the protocol: as §1

`O=C(Nc1cccc(C2=NCCN2)c1)Nc1cccc(C2=NCCN2)c1`: the relative % inhibition was 9.97% in assay [1] (0.5 µM), 6.29% in assay [1] (5 µM), 10.7% in assay [2] (0.5 µM) and -30.3% in assay [2] (5 µM).

As for `Cc1ccnc(NC(c2cccc(OCc3ccccc3)c2)c2ccc3cccnc3c2O)c1` (stereo not drawn), the relative % inhibition was 14.9% in assay [1] (0.5 µM), 96.4% in assay [1] (5 µM), 9.51% in assay [2] (0.5 µM) and 57.2% in assay [2] (5 µM).

`COc1ccc2c(c1OC)C(=O)N1c3ccccc3N=C(c3ccc(C)cc3)CC21` (stereo not drawn): the relative % inhibition is 11.7% in assay [1] (0.5 µM), 60.6% in assay [1] (5 µM), -8.16% in assay [2] (0.5 µM) and 5.82% in assay [2] (5 µM).

With `COc1ccc2nc(C)cc(Nc3ccc(Cl)cc3)c2c1`, the relative % inhibition is -10.1% in assay [1] (0.5 µM), 13.9% in assay [1] (5 µM), 7.89% in assay [2] (0.5 µM) and 11.7% in assay [2] (5 µM).

As for `COc1ccc(C2NCCc3c2[nH]c2ccccc32)cc1CN1CCN(c2ccc(F)cc2)CC1` (stereo not drawn), the relative % inhibition in assay [1] (0.5 µM) was found to be 18.2%; in assay [1] (5 µM) it was 90%; in assay [2] (0.5 µM) it was 8.16%; in assay [2] (5 µM) it was 58%.

As to `Oc1c2c(nc3cc(-c4ccccc4)nn13)CCCC2`, the relative % inhibition in assay [1] (0.5 µM) is 3.76%; in assay [1] (5 µM), -0.467%; in assay [2] (0.5 µM), -4.66%; in assay [2] (5 µM), 57.1%.

As for `COc1ccc(C2Sc3ccccc3N=C3C2=C(O)c2ccccc23)cc1` (stereo not drawn), the relative % inhibition worked out at 6.74% in assay [1] (0.5 µM), 20.4% in assay [1] (5 µM), 24% in assay [2] (0.5 µM) and 51.1% in assay [2] (5 µM).

Take `CCOC(=O)c1c(C)n(-c2ccc(Cl)cc2)c2ccc(OC(=O)C=Cc3ccccc3)cc12`: the relative % inhibition in assay [1] (0.5 µM) is 15.8%; in assay [1] (5 µM), 26.8%; in assay [2] (0.5 µM), 11.1%; in assay [2] (5 µM), 11.5%.

For `CC(C)OCc1cc(CN2CCN(c3cccc(Cl)c3)CC2)c(O)c2ncccc12`, the relative % inhibition in assay [1] (0.5 µM) worked out at 10.9%; in assay [1] (5 µM), 96.4%; in assay [2] (0.5 µM) it was 8.7%; in assay [2] (5 µM), 98.4%.

Take `O=C(Nc1ccc(Br)cc1)Nc1cccc(Cl)c1`: the relative % inhibition in assay [1] (0.5 µM) was 20%; in assay [1] (5 µM) it was 26.8%; in assay [2] (0.5 µM) it was -8.75%; in assay [2] (5 µM), -6.59%.

Turning to `Cc1ccc(Cl)cc1N1CCN(CCCNC(=O)C2CCN(c3nc4ccccc4[nH]3)CC2)CC1`, the relative % inhibition in assay [1] (0.5 µM) is 20%; in assay [1] (5 µM), 66%; in assay [2] (0.5 µM), 28.3%; in assay [2] (5 µM) it was -3.06%.

As for `O=C(NCC(c1ccsc1)N1CCCCCC1)c1ccc(C(F)(F)F)cc1` (stereo not drawn), the relative % inhibition in assay [1] (0.5 µM) is -5.22%; in assay [1] (5 µM) it was 0.803%; in assay [2] (0.5 µM) it was -0.775%; in assay [2] (5 µM) it was 5.04%.
